Reference: PubChem BioAssay (Tox21)
Records with an inconclusive call do not appear. Unmarked numbers belong to inactive results. The call rests on the fitted dose curve; in most records, active means well fitted cell-killing curve with a large enough effect in the repeat runs (not every such curve was filed as active); inconclusive means weak or mixed curves, or effect the other way; inactive means no such curve, though single readings can be large or run the other way.

test: qHTS assay to identify small molecule antagonists of the farnesoid-X-receptor (FXR) signaling pathway - cell viability counter screen (AID 743221); conditions: FXR-bla HEK293T viability, CellTiter-Glo luminescence, 16 h; series mostly up to 62.6 µM; activity change, negative = cytotoxicity: at the top concentration; further: nearly all actives have a fitted effect of over 50% in size
Text: National Center for Advancing Translational Sciences [NCATS]
NIH Chemical Genomics Center [NCGC]
U.S. Environmental Protection Agency [EPA]
National Institutes of Environmental Health Sciences [NIEHS]
National Toxicology Program [NTP]
U.S. Food and Drug Administration [FDA]
The farnesoid-X-receptor (FXR), a nuclear hormone receptor, is highly expressed in liver, intestine, kidney and adrenal cortex. Natural ligands of FXR are the bile acids (Cholic acid, Chenodeoxy cholic acid etc). FXR is an important regulator of diverse metabolic pathways, including the bile acid homeostasis, lipid and glucose metabolisms. FXR regulates the expression of target genes by binding either as a monomer or as a heterodimer with the retinoid X receptor (RXR). Numerous studies have reported that FXR exerts protective function during cholestasis, diabetes, liver regeneration, and cancer. To identify compounds that inhibit FXR signaling, GeneBLAzer FXR-UAS-bla HEK 293T cell line (Invitrogen, Carlsbad, CA) containing a beta-lactamase reporter gene under the control of a UAS response element was used to screen the Tox21 10K compound library. The cytotoxicity of the Tox21 compound library against the FXR-bla cell line was tested in parallel by measuring the cell viability using CellTiter-Glo assay in the same wells.
Tox21 Assay Protocol Summary:
FXR-bla cells were dispensed at 5000 cells/5uL/well in 1536-well black wall/clear bottom plates using a Multidrop Combi (Thermo Fisher Scientific, Waltham, MA) dispenser. After the assay plates were incubated at 37 C and 5% CO2 for 5 h, 23 nL of compounds dissolved in DMSO, positive controls or DMSO only was transferred to the assay plate by a Pintool station (Kalypsys, San Diego, CA), followed by addition of 1 uL Chenodeoxycholic acid (50 uM, final concentration in the wells). The assay plates were incubated at 37C for 16 h. After 1 uL of LiveBLAzerTM B/G FRET substrate was added using a Bioraptr Flying Reagent Dispenser (FRD) workstation (Beckman Coulter, Indianapolis, IN), the plates were incubated at room temperature for 2 h, and fluorescence intensity was measured by an Envision plate reader (PerkinElmer, Shelton, CT). For cell viability readout that measures cytotoxicity, 4uL/well of CellTiter-Glo reagent was added into the assay plates using a Bioraptr FRD. After 30 min incubation at room temperature, the luminescence intensity in the plates was measured using a ViewLux plate reader (PerkinElmer).
On the % scale 0 is the no-effect control and ±100 the full control effect.

Structure (SMILES)	activity change, negative = cytotoxicity
NC(=S)C(N)=S	-13.1%
Cc1ncc2n1-c1ccc(Cl)cc1C(c1ccccc1F)=NC2	3.82%
CC(=O)Nc1cc([As](=O)(O)O)ccc1O	-3.92%
COC(C)(C)C	-4.45%
CNC(=O)O/N=C(\C)SC	7.83%
CCC(=O)c1ccccc1	10.7%
CC(C(O)c1ccccc1)N(C)C/C=C/c1ccccc1 (stereo not given)	-2.27%
CC(C)(C)OC(=O)c1ncn2c1[C@@H]1CCCN1C(=O)c1c(Br)cccc1-2	6.13%
Fc1ccc(C2(Cn3cncn3)OC2c2ccccc2Cl)cc1 (stereo not given)	-11.4%
CNC(=O)Oc1cccc(C(C)C)c1	-8.95%
NC1=NC(=O)C(c2ccccc2)O1 (stereo not given)	6.62%
O=C(Nc1ccccc1)N(Cc1ccc(Cl)cc1)C1CCCC1	-10.1%
O=S(=O)(O)C(F)(F)C(F)(F)C(F)(F)C(F)(F)C(F)(F)C(F)(F)F	-3.45%
CCC(C)(C)c1cc(-n2nc3ccccc3n2)c(O)c(C(C)(C)CC)c1	0.178% [at 81.1 µM]
O=C(Nc1ccccc1)c1ccccc1I	5.13%
N#CC(CCc1ccc(Cl)cc1)(Cn1cncn1)c1ccccc1 (stereo not given)	4.76%
CC1=NNC(=O)N(/N=C/c2cccnc2)C1	14.5%
CC(C)NCC(O)c1ccc(N)c(C#N)c1 (stereo not given)	-5.15%
c1cc2c(c(N3CCNCC3)c1)OCCO2	-7.44%
C=CC1CC=CCC1 (stereo not given)	-0.734%

Structure (SMILES)	activity change, negative = cytotoxicity
COc1cc2c(cc1OC)[C@@]13CCN4CC5=CCO[C@H]6CC(=O)N2[C@H]1[C@H]6[C@H]5C[C@H]43	4.76%
Cc1ccccc1CO[C@@H]1C[C@@]2(C(C)C)CC[C@]1(C)O2	-1.17%
CC(=O)C(Cl)Cl	25.5% [at 81.1 µM]
C=C(C)[C@@H]1CC=C(C=O)CC1	7.11%
CNNC	14.1% [at 81.1 µM]
CCOC(=O)C(c1c(O)c2ccccc2oc1=O)c1c(O)c2ccccc2oc1=O	1.57%
CC(C)[N+](=O)[O-]	-1.61%
CCCCCCBr	-0.322% [at 81.1 µM]
CCN(CC)C(C)C(=O)c1ccccc1 (stereo not given)	-1.98%
Cc1cnc[nH]1	-2.44%
CCS(=O)(=O)C(C)(C)S(=O)(=O)CC	3.56%
CCC(C)n1c(=O)[nH]c(C)c(Br)c1=O (stereo not given)	8.54%
CN(C)CCc1ccc(O)cc1	-0.274%
CCC1(c2ccccc2)C(=O)N=C(O)NC1=O (stereo not given)	-0.872%
CN1C[C@@H](NS(=O)(=O)N(C)C)C[C@@H]2c3cccc4c3c(cn4C)C[C@H]21	-9.1%
CC(C=O)Cc1ccc2c(c1)OCO2 (stereo not given)	10.9%
ClC(Cl)Br	12.9% [at 81.1 µM]
COc1ccc2c(c1OC)CN1CCc3cc4c(cc3C1C2)OCO4 (stereo not given)	-5.95%
O=[N+]([O-])c1cccc2cccnc12	-0.68% [at 81.1 µM]
CNC(=O)Oc1ccc(N(C)C)c(C)c1	0.549%
